The whole screen tested about 370,000 compounds, of which about 760 (0.21%) were called active.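 Rule for the calls: active = inhibition above a per-campaign cutoff: mean of compounds within control limits plus 3 SD (cut at about 15% in these data); inactive = the rest.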 For the sample, actives were picked, then their nearest neighbours and some compounds at random.
The molecules below were run against Fibrinogen beta chain (Homo sapiens) (UniProt P02675) (assay: small molecules displacing Tn6 from DD(E) complex – biochemical, fluorescence polarization, human fibrin, Tn6 probe, primary screen (AID 720509;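 note: 0% = median of all compound wells on the plate and 100% = blocking peptide control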)). Conditions: Fibrin DD(E) TRITC-Tn6 fluorescence polarization displacement; at 8.3 µM; hits give high values.
Sequence of Fibrinogen beta chain (Homo sapiens) (P02675 whole entry, looked up): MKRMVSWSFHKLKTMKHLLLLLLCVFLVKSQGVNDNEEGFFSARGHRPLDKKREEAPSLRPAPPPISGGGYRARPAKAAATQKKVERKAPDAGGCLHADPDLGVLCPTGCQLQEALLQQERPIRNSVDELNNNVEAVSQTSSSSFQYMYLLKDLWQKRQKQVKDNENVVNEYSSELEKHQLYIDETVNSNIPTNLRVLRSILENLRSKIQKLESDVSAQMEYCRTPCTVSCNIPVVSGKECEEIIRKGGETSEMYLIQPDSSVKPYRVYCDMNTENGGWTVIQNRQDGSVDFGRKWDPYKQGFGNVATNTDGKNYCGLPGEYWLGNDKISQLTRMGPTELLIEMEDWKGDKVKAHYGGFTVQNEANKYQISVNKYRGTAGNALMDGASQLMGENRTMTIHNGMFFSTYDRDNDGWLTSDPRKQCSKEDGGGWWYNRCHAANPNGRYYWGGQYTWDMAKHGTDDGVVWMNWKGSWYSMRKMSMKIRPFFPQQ
For `COc1ccc2c(c1O)-c1cccc3c1[C@@H](C2)N(C)CC3`, the inhibition was 15.8% (active).
`CC(=O)C1(O)CCC2C3CCC4=C(Cl)C(=O)CCC4(C)C3CCC21C` (stereo not given) was tested, and the inhibition was -1.79% (inactive).
With `Fc1cccc(F)c1CN1CCN(Cc2c(F)cccc2F)CC1` the inhibition was -1.68% (inactive).
With `COC1=C[C@@H]2[C@@H]3Cc4ccc(OC)c(O)c4[C@]2(CCN3C)CC1=O` the inhibition was 5.14% (inactive).
With `CC1CNCCN1c1ccc(Cl)cc1` (stereo not given) the inhibition was 0.71% (inactive).
In the case of `OC(Cn1c2ccccc2c2ccccc21)C[n+]1ccccc1` (stereo not given), the inhibition is reported as -10% (inactive).
For `Cc1cc(N2CCNC[C@@H]2C)ccc1N1CC[C@H](O)C1`, the inhibition was 15.6% (active).
For `COc1ccccc1-n1c(O)c(C=NC2CC2)c(=O)[nH]c1=O`, the inhibition was -5.91% (inactive).
With `COc1c(O)ccc2c1-c1c3c(cc4c1C(C2)N(C)CC4)OCO3` (stereo not given) the inhibition was 0.43% (inactive).
With `CO[C@H]([C@H](C)/C=C/N(C)C=O)[C@@H](C)C(=O)CC[C@H](C)[C@H](O)[C@H](C)[C@H]1OC(=O)/C=C/C(C)=C/[C@H](O)[C@H](OC)C[C@@H]2C=CC[C@@H](C[C@H](OC)[C@@]3(CO3)[C@@H](OC)C[C@@H](OC)[C@@H]1C)O2` the inhibition was 1.04% (inactive).

Reference: PubChem BioAssay AID720509 (The Scripps Research Institute Molecular Screening Center, 2013)
